Consider 6 sequences from PMC11574364.

Chain of IGF2BP2 (Q9Y6M1 1-177): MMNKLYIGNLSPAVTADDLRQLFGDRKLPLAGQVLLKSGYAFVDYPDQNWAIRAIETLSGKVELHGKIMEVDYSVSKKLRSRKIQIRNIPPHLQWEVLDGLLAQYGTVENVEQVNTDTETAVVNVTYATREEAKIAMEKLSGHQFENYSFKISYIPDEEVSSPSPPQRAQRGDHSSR

The target of one test is PABPC1L2A (Homo sapiens, UniProt Q5JQF8). The test is described as follows: protein domain microarray probed with biotinylated miRNA; Domain array: 20 mM Tris-HCl pH 7.4, 200 mM KCl, 0.2 mM EDTA, 0.05% NP40, 2 ug/ul heparin, overnight 4 C. ORF array: PBS pH 7.0 with RNase inhibitor, 100 ng RNA; high values mean tight binding. The following applies: ssRNA.
Chain of PABPC1L2A (Q5JQF8 whole entry, the tested form may be a part): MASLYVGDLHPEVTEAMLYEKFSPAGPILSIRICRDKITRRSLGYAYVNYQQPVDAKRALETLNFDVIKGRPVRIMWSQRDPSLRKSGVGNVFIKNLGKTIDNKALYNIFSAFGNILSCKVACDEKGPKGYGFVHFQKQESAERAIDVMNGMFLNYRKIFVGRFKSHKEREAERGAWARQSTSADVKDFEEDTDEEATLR
UGAGGUAGUAGGUUGUGUGGUU showed a binding signal of 312 ± 42.4 fluorescence intensity.

As to CAGUGCAAUGAUGAAAGGGCAU, the binding signal stood at 88.7 ± 6.19 fluorescence intensity.

In the case of UGAGGUAGUAGGUUGUAUAGUU, the binding signal is 46.3 ± 9.23 fluorescence intensity.

The sequence AGAGGUAGUAGGUUGCAUAGUU showed a binding signal of 179 ± 20.3 fluorescence intensity.

The sequence UGAGGUAGUAGGUUGUAUGGUU displayed a binding signal of 240 ± 13.7 fluorescence intensity.

For the next test, the target named is CELF6(1-2) (Homo sapiens, UniProt Q96J87). The test is described as above. The following applies: ssRNA.
Chain of CELF6(1-2) (Q96J87 21-233): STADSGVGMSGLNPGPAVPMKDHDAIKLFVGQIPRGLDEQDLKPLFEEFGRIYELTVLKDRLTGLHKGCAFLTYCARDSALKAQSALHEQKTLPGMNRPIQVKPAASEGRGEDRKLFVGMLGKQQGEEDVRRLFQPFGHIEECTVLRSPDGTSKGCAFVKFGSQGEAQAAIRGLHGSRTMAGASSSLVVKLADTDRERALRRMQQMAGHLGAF
UGAGGUAGUAGGUUGUGUGGUU returned a binding signal of 224 ± 12 fluorescence intensity.

CAGUGCAAUGAUGAAAGGGCAU showed a binding signal of 105 ± 14.1 fluorescence intensity.

Regarding UGAGGUAGUAGGUUGUAUAGUU, the binding signal turned out to be 28.4 ± 3.05 fluorescence intensity.

The sequence AGAGGUAGUAGGUUGCAUAGUU returned a binding signal of 88.4 ± 8.85 fluorescence intensity.

The sequence UAGCUUAUCAGACUGAUGUUGA showed a binding signal of 32.2 ± 4.03 fluorescence intensity.

Sequence UGAGGUAGUAGGUUGUAUGGUU came in with a binding signal of 89.8 ± 3.29 fluorescence intensity.

The target of another test is T1, NCBP2 (Homo sapiens, UniProt P52298).
T1 sequence: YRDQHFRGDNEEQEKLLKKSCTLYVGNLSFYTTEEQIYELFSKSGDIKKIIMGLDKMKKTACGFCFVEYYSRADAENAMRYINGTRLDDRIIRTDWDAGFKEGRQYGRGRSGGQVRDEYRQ
The test is described as above. The following applies: ssRNA.
UGAGGUAGUAGGUUGUGUGGUU: the binding signal amounted to 68.7 ± 13.2 fluorescence intensity.

The sequence AGAGGUAGUAGGUUGCAUAGUU had a binding signal of 29.2 ± 11.8 fluorescence intensity.

For the sequence UGAGGUAGUAGGUUGUAUGGUU, the binding signal was determined as 66.8 ± 8.78 fluorescence intensity.

The target in a further test is T2, hnRNP-D-like (Homo sapiens, UniProt O14979).
T2 sequence: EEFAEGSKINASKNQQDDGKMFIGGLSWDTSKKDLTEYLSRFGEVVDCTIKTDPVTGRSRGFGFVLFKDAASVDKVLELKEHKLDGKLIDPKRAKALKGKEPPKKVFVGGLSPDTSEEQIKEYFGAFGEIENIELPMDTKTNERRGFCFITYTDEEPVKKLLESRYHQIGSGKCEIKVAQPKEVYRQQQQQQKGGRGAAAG
The test is described as above. The following applies: ssRNA.
In turn, UGAGGUAGUAGGUUGUGUGGUU displayed a binding signal of 751 ± 46.5 fluorescence intensity.

CAGUGCAAUGAUGAAAGGGCAU returned a binding signal of 250 ± 14.8 fluorescence intensity.

In turn, UGAGGUAGUAGGUUGUAUAGUU returned a binding signal of 288 ± 15.7 fluorescence intensity.

Take AGAGGUAGUAGGUUGCAUAGUU: the binding signal worked out at 601 ± 9.77 fluorescence intensity.

For the sequence UAGCUUAUCAGACUGAUGUUGA, the binding signal is 40.3 ± 4.07 fluorescence intensity.

UGAGGUAGUAGGUUGUAUGGUU: the binding signal was 741 ± 27.9 fluorescence intensity.

The next test has as its target IGF2BP2 (Homo sapiens, UniProt Q9Y6M1). The description is as above. The following applies: ssRNA.
UGAGGUAGUAGGUUGUGUGGUU registered a binding signal of 60.9 ± 10.8 fluorescence intensity.

The sequence CAGUGCAAUGAUGAAAGGGCAU gave a binding signal of 91.7 ± 5.63 fluorescence intensity.

UGAGGUAGUAGGUUGUAUAGUU returned a binding signal of 28.3 ± 5.47 fluorescence intensity.

Take AGAGGUAGUAGGUUGCAUAGUU: the binding signal is 130 ± 20.3 fluorescence intensity.

UAGCUUAUCAGACUGAUGUUGA had a binding signal of 21.5 ± 2.16 fluorescence intensity.

As to UGAGGUAGUAGGUUGUAUGGUU, the binding signal was 49.2 ± 7.44 fluorescence intensity.

A further test deals with NIFK (Homo sapiens, UniProt Q9BYG3). The test is described as above. The following applies: ssRNA.
In turn, UGAGGUAGUAGGUUGUGUGGUU came in with a binding signal of 207 ± 7.23 fluorescence intensity.

CAGUGCAAUGAUGAAAGGGCAU: the binding signal worked out at 38.6 ± 4.43 fluorescence intensity.

On to UGAGGUAGUAGGUUGUAUAGUU, for which the binding signal came out at 23 ± 0.658 fluorescence intensity.

AGAGGUAGUAGGUUGCAUAGUU returned a binding signal of 81.96 ± 0.608 fluorescence intensity.

Consider UGAGGUAGUAGGUUGUAUGGUU, for which the binding signal was determined as 138 ± 7.4 fluorescence intensity.

Another test addresses T3, PABPNL1 (Homo sapiens, UniProt A6NDY0).
T3 sequence: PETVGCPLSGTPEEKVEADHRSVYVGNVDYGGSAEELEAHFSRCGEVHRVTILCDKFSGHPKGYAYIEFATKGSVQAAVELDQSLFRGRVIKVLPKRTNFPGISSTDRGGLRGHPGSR
Described as above. The following applies: ssRNA.
Sequence UGAGGUAGUAGGUUGUGUGGUU displayed a binding signal of 1609 ± 3.14 fluorescence intensity.

In turn, CAGUGCAAUGAUGAAAGGGCAU showed a binding signal of 2030 ± 144 fluorescence intensity.

Sequence UGAGGUAGUAGGUUGUAUAGUU showed a binding signal of 531 ± 16.5 fluorescence intensity.

AGAGGUAGUAGGUUGCAUAGUU displayed a binding signal of 1510 ± 38.3 fluorescence intensity.

UAGCUUAUCAGACUGAUGUUGA had a binding signal of 322 ± 10.4 fluorescence intensity.

As for UGAGGUAGUAGGUUGUAUGGUU, the binding signal amounted to 1110 ± 57.4 fluorescence intensity.

The target in another test is PABPC5 (Homo sapiens, UniProt Q96DU9). Described as above. The following applies: ssRNA.
Chain of PABPC5 (Q96DU9 whole entry): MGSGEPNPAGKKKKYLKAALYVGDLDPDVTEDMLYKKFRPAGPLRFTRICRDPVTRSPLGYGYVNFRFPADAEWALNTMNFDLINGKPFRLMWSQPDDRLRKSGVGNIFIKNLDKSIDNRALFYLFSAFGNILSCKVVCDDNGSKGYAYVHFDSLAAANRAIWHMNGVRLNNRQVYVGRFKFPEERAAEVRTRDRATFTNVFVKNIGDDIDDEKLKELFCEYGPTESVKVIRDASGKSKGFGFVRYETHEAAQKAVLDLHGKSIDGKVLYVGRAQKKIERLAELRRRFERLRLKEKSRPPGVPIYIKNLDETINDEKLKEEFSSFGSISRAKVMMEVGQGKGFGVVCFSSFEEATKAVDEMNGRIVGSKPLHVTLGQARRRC
Sequence UGAGGUAGUAGGUUGUGUGGUU came in with a binding signal of 304 ± 27.6 fluorescence intensity.

Sequence CAGUGCAAUGAUGAAAGGGCAU displayed a binding signal of 187 ± 8.46 fluorescence intensity.

For the sequence UGAGGUAGUAGGUUGUAUAGUU, the binding signal is 52 ± 3.7 fluorescence intensity.

Sequence AGAGGUAGUAGGUUGCAUAGUU returned a binding signal of 351 ± 14.6 fluorescence intensity.

For the sequence UGAGGUAGUAGGUUGUAUGGUU, the binding signal turned out to be 291 ± 13.4 fluorescence intensity.

The next test concerns the target T4, MYEF2(1-2) (Homo sapiens, UniProt Q9P2K5).
T4 sequence: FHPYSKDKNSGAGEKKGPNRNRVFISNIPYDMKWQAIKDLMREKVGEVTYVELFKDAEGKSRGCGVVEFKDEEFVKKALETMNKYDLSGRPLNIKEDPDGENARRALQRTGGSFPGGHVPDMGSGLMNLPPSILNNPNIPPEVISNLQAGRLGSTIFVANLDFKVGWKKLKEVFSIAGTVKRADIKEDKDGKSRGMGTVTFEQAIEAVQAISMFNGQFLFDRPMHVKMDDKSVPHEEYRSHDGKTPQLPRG
The test is described as above. Particulars: ssRNA.
As to UGAGGUAGUAGGUUGUGUGGUU, the binding signal came to 1050 ± 50.7 fluorescence intensity.

With CAGUGCAAUGAUGAAAGGGCAU, the binding signal was determined as 826 ± 53.3 fluorescence intensity.

UGAGGUAGUAGGUUGUAUAGUU came in with a binding signal of 228 ± 4.88 fluorescence intensity.

Sequence AGAGGUAGUAGGUUGCAUAGUU registered a binding signal of 1130 ± 77.2 fluorescence intensity.

For UAGCUUAUCAGACUGAUGUUGA, the binding signal is 393 ± 6.4 fluorescence intensity.

As to UGAGGUAGUAGGUUGUAUGGUU, the binding signal came out at 789 ± 41.9 fluorescence intensity.
